# Screening data (PubChem)
# A selection: hits, their analogues and other compounds. The true share with any hit is near 7.8%.
# HCMV antiviral: blocks human cytomegalovirus replication. activity change, negative = inhibition, % at 57.5 µM. hit rate 4.5% among 410,000. HFF cells, HCMV-luciferase reporter, 72 h; stronger effect = lower value; in the data active = activity change below about -60%; inconclusive = no clear call, values can overlap the other calls; inactive = above about -39%; note: % is set by controls: 0 for no effect and ±100 for the full control effect
#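 HFF cells seeded 16 h at 37C, treated with compounds, infected with luciferase-reporter HCMV at MOI 1 PFU/cell; luciferase read at 72 h post infection, normalized to buffer-only and Salinomycin controls.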
# Marburg entry inh: Marburg virus entry inhibition. Marburg virus pseudotyped entry inhibition, cell reporter. Potency, µM (top dose mostly 37.8 µM), without a hit: at the highest dose activity change, negative = inhibition, most hits filed as inhibitors. hit rate 1.8% among 300,000. AID 540276; calls by dose curve; tested in HEK293 cells; note: potency is the fitted concentration of half-maximal effect; % is set by controls: 0 for no effect and ±100 for the full control effect
# VACV mCherry inh: vaccinia inhibition (mCherry reporter) | Vaccinia virus mCherry reporter infection, fluorescence | Potency, µM (series often up to 36.5 µM), without a hit: top-dose activity change, negative = inhibition, actives largely listed as inhibitors | hit rate 0.63% among 310,000; calls by dose curve; tested in A549 cells; note: potency is the fitted concentration of half-maximal effect; % is set by controls: 0 for no effect and ±100 for the full control effect; nearly all actives have a fitted effect of over 35% in size
# Lassa entry inh: Lassa virus entry inhibition; Lassa virus pseudotype entry inhibition, cell reporter; Potency, µM (titrated, usually from 37.9 µM), for inactives: at the top dose activity change, negative = inhibition, usual class: inhibitors; hit rate 1.2% among 300,000; AID 540256; calls by dose curve; tested in HEK293 cells; note: potency is the fitted concentration of half-maximal effect; % is set by controls: 0 for no effect and ±100 for the full control effect; nearly all actives have a fitted effect of over 50% in size
# HCV inhibitor: blocks hepatitis C virus. Huh7.5.1 HCVcc-Cre infection, luciferase reporter, 44 h. Potency, µM (highest dose often 41.8 µM), for inactives: at the top dose activity change, negative = inhibition, usual class: inhibitors. hit rate 3.4% among 340,000. AID 651820; note: potency is the fitted concentration of half-maximal effect; % is set by controls: 0 for no effect and ±100 for the full control effect
#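 HCVcc-Cre virus at an moi near 0.5 was added right after compound to cells cultured 4 h from seeding (1,000 cells/well). Luciferase activity was determined 44 h later, 15 min after substrate addition at RT.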
# Vaccinia Venus: vaccinia inhibition (Venus reporter) | hit rate 0.46% among 330,000 | Potency, µM (series often up to 36.5 µM), for the others: at the top dose activity change, negative = inhibition, usual class: inhibitors | Vaccinia virus Venus reporter expression, fluorescence | AID 720580; calls by dose curve; tested in A549 cells; note: potency is the fitted concentration of half-maximal effect; % is set by controls: 0 for no effect and ±100 for the full control effect; nearly all actives have a fitted effect of over 30% in size
# HCV inh confirm: confirmation of hepatitis C virus inhibitors. hit rate 78% among 640. AID 720575. shares compounds with HCV inhibitor. HCVcc-Cre infectious virus cell assay, luciferase, inhibition. Potency, µM (titrated, usually from 41.8 µM), for inactives: at the highest dose activity, negative = inhibition, most hits filed as inhibitors; note: potency is the fitted concentration of half-maximal effect; nearly all actives have a fitted effect of over 80% in size
# HCV host tox: toxic to HCV host cells, flagging false HCV inhibitors; AID 720576; shares compounds with HCV inhibitor; HCV host cell line cytotoxicity counterscreen; hit rate 22% among 640; Potency, µM (highest dose often 41.8 µM), for the others: at the top dose activity change, negative = cytotoxicity, hits mostly inhibitors;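 note: potency is the fitted concentration of half-maximal effect; 44 h compound exposure; % is set by controls: 0 for no effect and ±100 for the full control effect; nearly all actives have a fitted effect of over 55% in size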
# Active calls of the source: *; i = inactive; ? = inconclusive; · = no result given; [ ] = another dose, or the depositor's remark. Unless noted, calls come from the whole dose curve; as a rule, active = well fitted curve in the direction sought with a large enough effect; inconclusive = small, poorly fitted or top-dose-only effect, or another doubt; inactive = no such curve, though single readings can be large; an effect the other way counts as inactive or inconclusive.
SMILES,HCMV antiviral,Marburg entry inh,VACV mCherry inh,Lassa entry inh,HCV inhibitor,Vaccinia Venus,HCV inh confirm,HCV host tox
COc1cc(N)c(Cl)cc1C(=O)N[C@H]1CCN(CCCOc2ccc(F)cc2)C[C@H]1OC,-94.3*,·,-9.5%,·,1.78µM*,-16.5%,4.45µM*,4.0%
CCOC(=O)/C=C1\CN(Cc2cc(OC)c(OC)c(OC)c2)S(=O)(=O)c2ccc(C(F)(F)F)cc21,?,·,-25.8%,·,?,?,·,·
CCOC(=O)c1cc2c(ccc3nc(C)c(C)c32)[nH]c1C,-16.7,·,·,·,3.16µM*,·,12.5µM*,20.2%
COCC1CCCN(Cc2ccc3c(c2)CN(C(=O)c2cc(-c4ccccc4)n[nH]2)CCO3)C1 (stereo not drawn),·,·,-7.6%,·,·,-17.2%,·,·
Cc1ccc(C)c(NC(=O)C(=O)NCCc2csc(-c3cccc(F)c3)n2)c1,-2.2,·,-21.4%,16.8%[46.1 µM],·,-7.9%,·,·
Cc1ccc(N(CC(O)Cn2c3ccccc3c3ccccc32)S(C)(=O)=O)cc1 (stereo not drawn),59.2,?,-7.2%,-15.9%,-1.5%,7.3%,·,·
CCCN(CC(=O)Nc1ccccc1C)C(=O)c1ccc2ccccc2n1,28.1,?,-6.9%,2.0%,-28.1%,-22.5%,·,·
CC(C)CNC(=S)N(CCN(C)C)Cc1cc2cc3c(cc2[nH]c1=O)OCO3,48.1,5.5%[46.1 µM],-0.6%,?,4.47µM*,-21.6%,0.5%,16.6%
CCC(Sc1nncn2c1cc1sccc12)C(=O)Nc1cccc(OC)c1 (stereo not drawn),-40.0,·,-12.8%,?,·,-4.4%,·,·
O=C(NCCCO)C(=O)c1c(-c2ccccc2)cc2ccccn12,-2.7,?,-0.7%,17.3%[46.1 µM],2.9%,-12.3%,·,·
C/C(=N\NC(N)=S)C1=CCC2C3CC[C@H]4CC(O)CC[C@]4(C)C3CC[C@]12C (stereo partly drawn),-38.0,·,·,·,?,·,7.91µM*,0.0%
COc1ccc([N+](=O)[O-])cc1NC(=O)CSc1ccc2ccccc2c1,?,-17.0%,-14.0%,-10.1%,?,-1.7%,12.5µM*,?
CN(CC(=O)NCCc1ccc(S(N)(=O)=O)cc1)Cc1ccc(Cl)cc1Cl,-86.3*,?,-23.9%,-17.1%,7.08µM*,-16.1%,8.87µM*,17.7µM*
COC(=O)N/N=C/c1ccc([N+](=O)[O-])o1,-4.9,2.7%,·,-6.2%,-5.8%,·,·,·
O=[N+]([O-])c1cccc2ccc(/C=C/c3ccc(F)cc3)nc12,1.7,1.2%,?,15.7%,1µM*,-22.2%,3.15µM*,-21.1%
COc1ccc2oc(=O)c(-c3nnc(NCc4ccco4)s3)cc2c1,43.0,?,?,-27.7%,4.47µM*,-19.9%,-20.5%,?
CCn1c2c(c(=N)c3ccccc31)CCC2,-77.1*,-26.1%,-3.1%,-0.6%,8.91µM*,-17.6%,25µM*,?
CCCCCn1c(=O)[nH]c2cc(C(=O)NCCCN3CCC(C)CC3)ccc2c1=O,13.9,?,·,-19.9%,4.47µM*,·,15.8µM*,38.9%
COc1cc(C(=O)NCCC(=O)NC2CCCc3ccccc32)cc(OC)c1OC (stereo not drawn),17.3,?,i,0.8%[46.1 µM],-3.8%,-13.5%,·,·
CC(C)Cc1ccc(C(C)C(=O)Nc2ccccc2O)cc1 (stereo not drawn),-82.0*,?,?,?,4.47µM*,-24.7%,4.45µM*,9.95µM*
Cc1sc2ccccc2[n+]1Cc1ccccc1,·,·,-2.6%,·,·,2.2%,·,·
COc1cc2c(=O)n(CCC(=O)NCC3CCCO3)c(=O)n(CC(=O)c3ccc(Cl)cc3)c2cc1OC (stereo not drawn),-23.3,·,·,·,2µM*,·,7.91µM*,26.2%
O=C(COc1ccc2oc3c(c2c1)CCCC3)Nc1cccc(Br)c1,-17.6,-24.3%[46.1 µM],0.9%,19.0%[46.1 µM],·,-1.9%,·,·
Cc1cc(C)nc(/N=C(\N)Nc2ccc(CC(=O)OC(C)C)cc2)n1,-30.2,?,?,6.9%[46.1 µM],3.55µM*,?,2.8µM*,-93.3%
